Values joined by “and” are separate entries in the source; they are usually repeats but may differ in a detail not shown here. Equal values may be shown once. Records with an inconclusive call do not appear. Active and inactive are the calls of the source. Unless noted, calls follow the shape of the dose curve; as a rule, active = well fitted curve in the direction sought with a large enough effect; inconclusive = small, poorly fitted or top-dose-only effect, or another doubt; inactive = no such curve, though single readings can be large; an effect the other way counts as inactive or inconclusive.
How the values were obtained:
[1] = qHTS Assay for Lipid Storage Modulators (AID 1519; calls by dose curve; as to activity change, negative = inhibition: % is scaled to controls: 0 for no effect and ±100 for the full control effect); details: Drosophila S3 cells, BODIPY lipid droplet/cell ratio, laser cytometry, cells loaded with oleic acid
In short: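 Cells seeded at 5,000 per well were treated with compounds over a concentration series and loaded with oleic acid (400 uM, as added). Lipid droplet fluorescence (488 nm excitation, 500-530 nm channel) was read by laser-scanning cytometry and normalized to 20 uM Triacsin C.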

[2] = Validation of Assay for Modulators of Lamin A Splicing (AID 1459; active = well fitted curve in the direction sought with a large enough effect in the signal ratio; the % refers to the signal ratio;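 also: cells exposed to compound for two days before reading; 0% is about no effect; ratio rise marks activators and ratio drop marks inhibitors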); details: Lamin A splicing dual RFP/GFP fluorescence reporter; series mostly up to 9.22 µM
In short: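 S3 HeLa cells stably expressing a lamin A-EGFP splicing minigene and DsRed2 were seeded at 600 cells/well in Opti-MEM with 2% FBS, pin-dosed, and incubated 48 hrs at 37 °C, 5% CO2. Laser-scanning cytometry (488 nm) gave GFP/RFP total intensity ratio.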

[3] = target: DNA repair nuclease/redox regulator APEX1 (Homo sapiens) (UniProt P27695); experiment: qHTS Validation Assay for Inhibitors of the Human Apurinic/apyrimidinic Endonuclease 1 (APE1) (AID 1705;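 also: TAMRA fluorescence gain over two minutes as APE1 cuts a quenched THF abasic duplex; % is scaled to controls: 0 for no effect and ±100 for the full control effect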); details: purified APE1 endonuclease activity, fluorescence, titration; series mostly up to 57.1 µM
In short: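 Human APE1 was preincubated with compound for 15 min at room temperature, then 50 nM (final) THF-abasic double-stranded DNA substrate bearing 5'-TAMRA and 3'-BHQ-2 was added. Incision-driven fluorescence rise (ex 525/em 598 nm) was read kinetically.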

[4] = Counterscreen for APE1 Inhibitors: Fluorescent Dye Displacement Validation Assay (AID 1707); details: fluorescent dye displacement from DNA; series mostly up to 57.1 µM;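 also: plate controls were ThO with dsDNA and no compound for no effect and ThO without dsDNA for full effect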
In short: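 Counterscreen flags promiscuous DNA binders: compounds displacing ThO from duplex DNA (abasic THF site, 50 nM) reduce 540 nm emission (480 nm excitation). ThO 250 nM final; Tris-HCl pH 7.5 with NaCl, MgCl2 and Tween-20.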

[5] = target: Endonuclease 4 (Escherichia coli (strain K12)) (UniProt P0A6C1); experiment: Counterscreen for APE1 Inhibitors: qHTS Validation Assay for Inhibitors of Endonuclease IV (AID 1708); also: % is scaled to controls: 0 for no effect and ±100 for the full control effect; details: E. coli endonuclease IV, DNA cleavage fluorescence; series mostly up to 57.1 µM
In short: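 Read-out: fluorescence rise (ex 525/em 598 nm) from incision of a TAMRA/BHQ-2 double-stranded THF abasic-site substrate (50 nM), measured kinetically; third-minus-first read difference gave reaction progress. Enzyme 2 nM.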

[6] = qHTS for differential inhibitors of proliferation of Plasmodium falciparum line 7G8 (AID 1815); details: Plasmodium falciparum 7G8 proliferation inhibition; series mostly up to 28.7 µM;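 also: parasite growth measured after three days of incubation; plate controls were vehicle wells for no effect and reference inhibitor wells for full effect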
[7] = qHTS for differential inhibitors of proliferation of Plasmodium falciparum line GB4 (AID 1816); details: Potency: Plasmodium falciparum GB4 proliferation inhibition; series mostly up to 28.7 µM;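 also: parasite growth measured after 72 h incubation; 0% = vehicle DMSO and -100% = reference inhibitor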
[8] = qHTS for differential inhibitors of proliferation of Plasmodium falciparum line 3D7 (AID 1876);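 also: parasite growth measured after three days of culture; 0% = vehicle wells and -100% = reference inhibitor wells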; details: P. falciparum 3D7 proliferation inhibition; series mostly up to 28.7 µM
[9] = Cell Viability - LYMP2-010 (AID 981); details: LYMP2-010 lymphoblastoid cell viability, qHTS; series mostly up to 92.2 µM; also: % is scaled to controls: 0 for no effect and ±100 for the full control effect; nearly all actives have a fitted effect of over 55% in size
In short: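 This 24 hr viability screen uses LYMP2-010 lymphoblastoid cells, quantifies ATP via luciferase luminescence, and derives AC50 from Hill fits of qHTS concentration-response data.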

[10] = Cell Viability - LYMP2-012 (AID 982); details: LYMP2-012 lymphoblastoid cell viability qHTS; series mostly up to 92.2 µM;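 also: cellular ATP by luciferase luminescence where a drop means cytotoxicity; cells exposed to compound for one day before reading; 0% = DMSO only and full loss = 92 µM tetraoctylammonium bromide; nearly all actives have a fitted effect of over 55% in size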
[11] = Cell Viability - LYMP2-014 (AID 983); details: LYMP2-014 lymphoblastoid cells, viability qHTS; series mostly up to 92.2 µM;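 also: cells exposed to compound for 24 h at 37 °C; plate controls were DMSO only for no effect and 92 µM tetraoctylammonium bromide for full effect; nearly all actives have a fitted effect of over 50% in size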
In short: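 Quantitative HTS in lymphoblastoid cells: 24 hr compound exposure, then CellTiter-Glo ATP luminescence. Positive control was tetraoctylammonium bromide, 6.4pM to 92 uM.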

[12] = Cell Viability - LYMP2-016 (AID 984); details: LYMP2-016 lymphoblastoid cell viability, qHTS; series mostly up to 92.2 µM; also: % is scaled to controls: 0 for no effect and ±100 for the full control effect; nearly all actives have a fitted effect of over 55% in size
In short: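 Human lymphoblastoid cells (LYMP2-016), 2500/well in complete medium, preincubated 5 hr at 37 C, then compound-treated 24 hr at 37 C. Intracellular ATP read by CellTiter-Glo luminescence after 30 min at room temperature; AC50 from Hill-equation concentration-response fits.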

[13] = Cell Viability - LYMP2-018 (AID 985); details: LYMP2-018 lymphoblastoid cells, viability (qHTS); series mostly up to 92.2 µM;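 also: plate controls were DMSO only for no effect and tetraoctylammonium bromide at 92 µM for full effect; nearly all actives have a fitted effect of over 50% in size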
In short: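 In this qHTS viability assay, cells are treated for 24 hr and cellular ATP is quantified by luciferase-based luminescence, with tetraoctylammonium bromide as positive control.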

[14] = Cell Viability - LYMP2-020 (AID 986); details: series mostly up to 92.2 µM;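 also: cells exposed to compound for 24 h at 37 °C; plate controls were DMSO only for no effect and tetraoctylammonium bromide at 92 µM for full effect; nearly all actives have a fitted effect of over 55% in size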
In short: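 Cells at 2500 per well receive a 24 hr compound exposure at 37 C. Viability is measured as ATP-dependent luciferase luminescence, with AC50 modeled from qHTS concentration-response curves.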

[15] = Cell Viability - LYMP2-022 (AID 987); details: LYMP2-022 lymphoblastoid cell viability; series mostly up to 92.2 µM
In short: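 In this qHTS cytotoxicity screen, compound titrations were incubated 24 hr at 37 C with human lymphoblastoid cells in complete medium. Luciferase-based ATP luminescence provided the viability signal.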

[16] = Cell Viability - LYMP2-024 (AID 988); details: LYMP2-024 lymphoblastoid cell viability; series mostly up to 92.2 µM;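 also: plate controls were DMSO only for no effect and 92 µM tetraoctylammonium bromide for full effect; nearly all actives have a fitted effect of over 60% in size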
In short: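 Cells at 2500 per well received compound for 24 hr after a 5 hr settling period. Viability was scored by CellTiter-Glo luminescence, with AC50 from Hill fits.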

[17] = Cell Viability - LYMP1-002 - Assay at 24 hr (AID 993); details: LYMP1-002 lymphoblastoid cells viability; series mostly up to 92.2 µM; also: % is scaled to controls: 0 for no effect and ±100 for the full control effect
In short: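 Viability was judged from intracellular ATP using a luciferase read-out, following a 24-hour compound incubation at 37 C of lymphoblastoid cells seeded at 2500 per well. Concentration-response data were fitted to the Hill equation for AC50.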

[18] = measured here: cell count channel max response
[19] = measured here: lipid channel max response

Chain of DNA repair nuclease/redox regulator APEX1 (Homo sapiens) (P27695 whole entry, looked up): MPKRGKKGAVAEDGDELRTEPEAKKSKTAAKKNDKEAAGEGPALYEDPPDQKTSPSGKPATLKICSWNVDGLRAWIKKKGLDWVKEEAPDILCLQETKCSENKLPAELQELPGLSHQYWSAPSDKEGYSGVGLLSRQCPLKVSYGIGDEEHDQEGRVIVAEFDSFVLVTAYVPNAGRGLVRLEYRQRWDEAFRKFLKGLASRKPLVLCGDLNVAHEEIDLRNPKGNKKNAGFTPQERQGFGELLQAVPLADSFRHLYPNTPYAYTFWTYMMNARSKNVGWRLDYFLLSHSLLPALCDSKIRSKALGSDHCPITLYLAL

CC(=O)[C@H]1CC[C@H]2[C@@H]3C=CC4=CC(=O)CC[C@@]4(C)[C@H]3CC[C@]12C
activity change, negative = inhibition ([1]; at 25.7 µM (top of the series)): -2.63% (inactive) | max response [1, 18]: -13.1% | max response [1, 19]: -17%

CC(=O)Nc1ccc(OC(=O)c2ccccc2O)cc1
activity change, negative = inhibition ([1]; at 57.5 µM (top of the series)): 5.77% (inactive) | max response [1, 18]: 14.6% | max response [1, 19]: 24.9%

CN1CCc2c(c3ccccc3n2Cc2ccccc2)C1
activity change, negative = inhibition ([1]; at 25.7 µM (top of the series)): -1.45% (inactive) | max response [1, 18]: 1.19% | max response [1, 19]: 1.48%

CC(=O)Oc1cccc(C(=O)O)c1OC(C)=O
activity change, negative = inhibition ([1]; at 57.5 µM (top of the series)): 4.19% (inactive) | max response [1, 18]: 10.5% | max response [1, 19]: 12%

O=C(O)Cc1cc(I)c(Oc2ccc(O)c(I)c2)c(I)c1
activity change, negative = inhibition ([1]; at 25.7 µM (top of the series)): -0.457% (inactive) | max response [1, 18]: 2.07% | max response [1, 19]: 0.793%

CCSc1ccc2c(c1)N(CCCN1CCN(C)CC1)c1ccccc1S2
activity change, negative = inhibition ([1]; at 25.7 µM (top of the series)): -4.9% (inactive) | max response [1, 18]: -20.1% | max response [1, 19]: -23.8%

O=C(NCCNCC(O)COc1ccc(O)cc1)N1CCOCC1 (stereo not drawn)
outcome [2]: inactive | activity change, negative = inhibition ([1]; at 57.5 µM (top of the series)): -2.06% (inactive) | max response [1, 18]: -28.3% | max response [1, 19]: -30.3% | outcome [3]: inactive | outcome [4]: inactive | outcome [5]: inactive | Potency [6]: inactive | Potency [7]: inactive | outcome [8]: inactive

CCCc1nc(C(C)(C)O)c(C(=O)OCc2oc(=O)oc2C)n1Cc1ccc(-c2ccccc2-c2nn[nH]n2)cc1
activity change, negative = inhibition ([1]; at 57.5 µM (top of the series)): 8.57% (inactive) | max response [1, 18]: 19.2% | max response [1, 19]: 29.3%

O=C1c2ccccc2C(=O)c2c1ccc(O)c2O
activity change, negative = inhibition ([1]; at 57.5 µM (top of the series)): 15% (inactive) | max response [1, 18]: 2.35% | max response [1, 19]: 20.3%

CC1(C)S[C@@H]2[C@H](NC(=O)C3(N)CCCCC3)C(=O)N2[C@H]1C(=O)O
activity change, negative = inhibition ([1]; at 25.7 µM (top of the series)): -0.399% (inactive) | max response [1, 18]: 10.5% | max response [1, 19]: 9.76%

CC(=O)N=c1sc(S(N)(=O)=O)nn1C
activity change, negative = inhibition ([1]; at 25.7 µM (top of the series)): -5.24% (inactive) | activity change, negative = inhibition ([1]; at 57.5 µM (top of the series)): -1.51% (inactive) | max response [1, 18]: -10.9% and 5.08% | max response [1, 19]: -12.6% and 4.84%

O=C1NCCN1c1ncc([N+](=O)[O-])s1
activity change, negative = inhibition ([1]; at 25.7 µM (top of the series)): -0.923% (inactive) | max response [1, 18]: 0.859% | max response [1, 19]: -3.74%

CC(=O)Oc1cccc2c1C(=O)c1c(OC(C)=O)cc(C(=O)O)cc1C2=O
activity change, negative = inhibition ([1]; at 57.5 µM (top of the series)): 13.8% (inactive) | max response [1, 18]: 25.9% | max response [1, 19]: 41.9%

Oc1ccc(/C=C/c2cc(O)cc(O)c2)cc1
Potency [9]: inactive | Potency [10]: inactive | Potency [11]: inactive | Potency [12]: inactive | Potency [13]: inactive | Potency [14]: inactive | Potency [15]: inactive | Potency [16]: inactive | Potency [17]: inactive | activity change, negative = inhibition ([1]; at 57.5 µM (top of the series)): 25.3% (inactive) | max response [1, 18]: -23.2% | max response [1, 19]: 2.31% | outcome [3]: inactive | outcome [4]: inactive | outcome [5]: inactive | Potency [6]: inactive

Source: PubChem BioAssay (NCATS)
